Assay outcomes deposited in PubChem by several laboratories.
sEH inh: soluble epoxide hydrolase inhibitors, primary screen, biochemical, human sEH | inhibition, % at 2 µM | recombinant human sEH enzymatic activity assay | AID 707, 2007 | actives 0.34% (n = 91,000); in the data active = inhibition above about 80%
Target sequence (P34913 whole entry, looked up): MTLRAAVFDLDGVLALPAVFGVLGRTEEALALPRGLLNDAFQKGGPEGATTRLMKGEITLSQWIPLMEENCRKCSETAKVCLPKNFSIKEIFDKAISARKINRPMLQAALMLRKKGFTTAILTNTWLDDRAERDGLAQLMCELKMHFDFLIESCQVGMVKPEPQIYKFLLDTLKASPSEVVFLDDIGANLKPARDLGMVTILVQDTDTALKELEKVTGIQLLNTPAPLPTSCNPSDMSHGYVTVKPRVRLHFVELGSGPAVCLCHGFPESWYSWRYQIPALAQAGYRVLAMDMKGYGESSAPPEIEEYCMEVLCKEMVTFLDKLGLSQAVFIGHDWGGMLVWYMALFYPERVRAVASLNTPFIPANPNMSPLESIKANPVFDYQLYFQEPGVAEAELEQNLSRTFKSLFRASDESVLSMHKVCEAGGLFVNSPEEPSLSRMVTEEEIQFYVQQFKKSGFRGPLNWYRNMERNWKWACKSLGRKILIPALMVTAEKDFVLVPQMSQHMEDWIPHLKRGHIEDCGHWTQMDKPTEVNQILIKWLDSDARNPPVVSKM
sEH act: soluble epoxide hydrolase activators, primary screen, biochemical, human sEH; Bifunctional epoxide hydrolase 2 (Homo sapiens), P34913; purified human sEH enzymatic activity, activator screen; activation, % at 2 µM; actives 0.04% (n = 91,000); in the data active = activation above about 37%
Calb biofilm kill: clotrimazole potentiators killing Candida biofilms, primary screen, with clotrimazole, Alamar Blue; C. albicans biofilm + clotrimazole; actives 0.14% (n = 85,000); AID 834, 2007; inhibition, % at 6 µM;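 active = inhibition above 20%; inactive = inhibition below 20%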;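 also: preformed 24 hr biofilms exposed to compound for 48 hr; 0% = biofilm without compound and 100% = blank killed by clotrimazole plus chlorhexidine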
MRP-1 activ: H69AR viability gain despite doxorubicin, primary screen, MRP-1 activator project, H69AR cells, CellTiter-Glo | actives 0.61% (n = 140,000) | viability increase, % at 10 µM | viability rescue;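 active = viability gain under doxorubicin at or above a set limit, the compound median plus 3 SD, cut at about 4.7% in these data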;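 also: MRP-1 overexpressing cells given doxorubicin 25 µM after compound pretreatment; 18-22 h compound pretreatment then 72 h with doxorubicin before readout; 0% = doxorubicin-only wells and 100% = vehicle-treated cells without doxorubicin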
MRP resist rev: reversal of MRP1-mediated doxorubicin resistance, primary screen, H69AR cells, doxorubicin co-treatment; H69AR cells + 2 uM doxorubicin, CellTiter-Glo, 72 h; differential viability (reversal), % at 10 µM; actives 0.04% (n = 85,000);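 active = viability drop by adding the cancer drug above about 55%, with treated viability meeting a 40% cutoff, limit read from the data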;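 also: viability without doxorubicin minus viability with 2 µM doxorubicin for each compound; larger differential means the compound sensitizes cells more to doxorubicin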
Active calls of the source: *; . = not tested or not shown. Hits are enriched below; roughly 0.87% of the tested compounds scored in any of these assays.

SMILES | sEH inh | sEH act | Calb biofilm kill | MRP-1 activ | MRP resist rev
COc1cccc(-c2nnc(NC(=O)c3ccc4ncsc4c3)o2)c1 | . | . | . | -3 | .
CC(C)CC(=O)n1sc(NC(=O)c2ccccc2)nc1=O | -7 | 6 | . | 6.5* | .
CCOC(=O)c1c(-c2cccs2)csc1NC(=O)CNCCN1CCOCC1 | 8 | -6 | . | -4 | .
O=C(c1cc2ccccc2c(=O)o1)N1CCCCCC1 | . | . | . | 1 | .
N#Cc1nc(COc2ccc(F)cc2)oc1N1CCCC1 | -2 | 3 | 0 | 4.8* | -2
CCCCCNc1nc(-c2ccccc2)cs1 | 7 | -5 | 8 | -2 | 20
O=C(NCCC1=CCCCC1)c1ccc(Cl)c(S(=O)(=O)N2CCOCC2)c1 | 94* | -94 | 6 | -1 | 2
O=C(Nc1ccc(Cl)cc1)NC1CCCCC1 | . | . | 2 | -1 | -15
CC(=O)c1c(C)[nH]c(C(=O)Nc2nc(-c3ccc(Cl)cc3)cs2)c1C | . | . | . | 4.8* | .
COc1ccc(/C=N/Nc2nc(-c3ccc(Cl)cc3)cc(C(F)(F)F)n2)cc1OC | . | . | . | 5.6* | .
CCC1(C)Cc2c(sc3nnn(CC(=O)Nc4ccc(C)cc4)c(=O)c23)CO1 (stereo not given) | 15 | -13 | . | 9.7* | .
O=S(=O)(/N=C(/Nc1ccccn1)c1ccc(Cl)cc1)c1ccc(Cl)cc1 | . | . | . | -2 | .
O=C1C2CCCN2C(=O)N1CCCCN1CCN(c2cccc(Cl)c2)CC1 (stereo not given) | . | . | . | -2 | .
CCOP(=O)(c1ccccc1)C(O)c1ccc(Br)cc1 (stereo not given) | . | . | . | -1 | .
CCN(CCCNC(=O)C1CCN(S(=O)(=O)CC)CC1)c1ccccc1 | . | . | 3 | -2 | -9
O=C(OC(C(=O)NCC1CCCO1)c1ccc(F)cc1)c1cccs1 (stereo not given) | 1 | 0 | . | -1 | .
COc1cccc(C(=O)NCc2ccc(-c3nc4ccccc4s3)cc2)c1 | 5 | -3 | . | -1 | .
COc1ccc(C(=O)Nc2ccccc2Cc2ccccc2)c(OC)c1 | . | . | . | 5.3* | .
O=C(CN1C(=O)c2ccccc2S1(=O)=O)Nc1ccc(S(=O)(=O)N2CCCC2)cc1 | 68 | -68 | 3 | 0 | -12
Cc1ccc(-c2cc(-c3ccccc3)no2)c(O)c1 | . | . | . | 5.3* | .
Cc1nc(N2CCN(S(=O)(=O)c3ccc(F)cc3)CC2)c2c(C)c(C)sc2n1 | . | . | 8 | . | -2
C[C@]12C=CC(=O)C=C1CC[C@H]1[C@@H]3C[C@@H](O)[C@](O)(C(=O)CO)[C@@]3(C)C[C@H](O)[C@@]12F | . | . | . | 5.2* | .
N=C(N)SCc1ccccc1Cl | . | . | . | 8.6* | .
COc1cccc(CNC(=O)C2CCC(CNS(=O)(=O)c3cccc4nsnc34)CC2)c1 (stereo not given) | 80* | -80 | 7 | -2 | -9
CN(C)CCN(C(=O)c1ccccc1Cl)c1nc2c(Cl)cccc2s1 | . | . | . | -4 | .
SMILES | sEH inh | sEH act | Calb biofilm kill | MRP-1 activ | MRP resist rev
O=C1OC(Nc2ncccn2)c2ccccc21 (stereo not given) | -8 | 8 | 6 | -1 | 24
O=C(Nc1ccc2c(c1)nc1n2CCN(C2CCCCC2)C1)NC1CCCCC1 | 89* | -89 | . | -5 | .
Cc1cc2cc(CNC(=O)NC3CCCCC3)ccc2[nH]1 | 90* | -90 | 8 | -1 | 3
CCCn1cnc2c(sc3nc4c(cc32)CSC(C)(C)C4)c1=O | -8 | 6 | . | 1 | .
CCN(CCCNC(=O)C1CCN(S(=O)(=O)N2CCC3(CC2)OCCO3)CC1)c1ccccc1 | 90* | -90 | 2 | 0 | 8
COC(=O)c1sccc1NC(=O)c1cc(-c2ccc(C)cc2C)nc2ccccc12 | -6 | 9 | . | -3 | .
N#CC1=C2C=Cc3ccccc3N2CCCC1=O | . | . | -4 | 7.3* | 1
COc1ccc(NS(=O)(=O)c2ccc3c(c2)n(C)c(=O)n3C)cc1 | 4 | -6 | . | 0 | .
Cc1ccc(S(=O)(=O)NNC(=O)C(O)(c2ccccc2C)c2ccccc2C)cc1 | . | . | . | 2 | .
CC(NC(=O)C12CC3CC(CC(C3)C1)C2)c1ccc2c(c1)OCCO2 (stereo not given) | 0 | 0 | 3 | 6.9* | 18
C=CCc1cc(/C=N/NC(=O)CSc2nnc(CCCc3ccc(OC)cc3)o2)cc(OC)c1O | 21 | -23 | . | -2 | .
COc1ccc(/C=C/C(=O)NC2CCCCCCC2)cc1S(=O)(=O)N1CCOCC1 | . | . | . | -4 | .
O=C(NCCC1=CCCCC1)NC1CCCCC1 | 94* | -94 | . | -2 | .
CCOC(=O)c1c(NC(=O)OC)sc(C(=O)N(CC)CC)c1C | -5 | 8 | 5 | 1 | 76*
Cn1c(NCc2ccccc2)nc2c1c(=O)n(Cc1ccc(Br)cc1)c(=O)n2C | . | . | 6 | 0 | 19
COc1ccc(-n2ncc3c(=O)n(CC(=O)N4c5ccccc5CC4C)cnc32)cc1 (stereo not given) | 11 | -7 | 7 | 5.9* | -2
O=C1CC(N(C(=O)c2ccco2)c2cccc(Cl)c2)C(=O)N1c1cccc(Cl)c1 (stereo not given) | 1 | 0 | 6 | -2 | 7
Cc1ccc(NC(=O)COC(=O)c2csc3c2CCC(C)C3)cc1S(=O)(=O)N1CCCCC1 (stereo not given) | . | . | . | 5 | .
Cc1cccc(N2C(=O)CC(NNc3nc4ccccc4s3)C2=O)c1 (stereo not given) | . | . | . | 4.7* | .
COCc1cc(=O)[nH]c2cc(NC(=O)C3CC3)c(C)cc12 | 10 | -8 | . | 0 | .
Cc1nn(-c2ccccc2)c(C)c1/C=N/NC(=O)CSc1nnc(SCc2cccc3ccccc23)s1 | . | . | . | -1 | .
CC(NC(=O)C1CCCC1)c1ccc2c(c1)OCCO2 (stereo not given) | -2 | 2 | 5 | -2 | 10
O=C1c2ccsc2SCCN1Cc1c(Cl)cccc1Cl | -13 | 11 | 6 | 7.0* | 9
COc1ccccc1NS(=O)(=O)c1cccc(C(=O)N/N=C(\C)c2ccc(-n3ccnc3)cc2)c1 | 82* | -82 | . | -3 | .
COC(=O)N/N=C/c1ccc(-c2cc(Cl)cc(Cl)c2)o1 | . | . | . | 8.5* | .
SMILES | sEH inh | sEH act | Calb biofilm kill | MRP-1 activ | MRP resist rev
Cc1ccccc1CNc1nc(N)n(-c2ccccc2)n1 | -16 | 14 | 20* | -1 | -5
CC(=O)Nc1ccccc1C(=O)C(=O)Nc1ccc(C)c(F)c1 | . | . | . | 0 | .
O=C(CSCc1ccccc1)Nc1ccc(F)c(F)c1 | . | . | . | 4.7* | .
CCN1CN(Cc2ccco2)CNC1=S | . | . | . | 0 | .
CC(C)(C)n1nnnc1CN1CCC(NC(=O)NC2CCCCC2)CC1 | 97* | -97 | 9 | 0 | 2
CCCn1cc(SCC(=O)NCc2ccco2)c2ccccc21 | -7 | 10 | -5 | -1 | 18
O=C(Nc1cc2c(oc1=O)CCCC2=O)c1ccc(Cl)cc1 | -15 | 16 | . | 0 | .
O=C(NC1CC2CCC(C1)N2C(=O)NC1CCCCC1)NC12CC3CC(CC(C3)C1)C2 (stereo not given) | . | . | 15 | 0 | 6
CC(C)(CNC(=O)/C=C/c1ccc(F)cc1)CNC(=O)/C=C/c1ccc(F)cc1 | . | . | . | 5.9* | .
CN(C)c1ccc(/C=C(\Cl)c2nc3ccccc3s2)cc1 | . | . | . | -4 | .
